PubChem BioAssay (Tox21)
Inconclusive results are not listed. Active and inactive are the calls of the source. Calls come from the whole dose curve; as a rule, active = well fitted curve in the direction sought with a large enough effect in the repeat runs; inconclusive = weak or mixed curves; inactive = no such curve, though single readings can be large; an effect the other way counts as inactive or inconclusive.

Experiments:
[1] = A CellTox Green Cytotoxicity Assay to monitor cytotoxicity in HepG2 cells - 16 hour (AID 1224876); note: nearly all actives have a fitted effect of over 45% in size
How it was run: (§1)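 Continuous culture of HepG2 cells with a membrane-impermeant DNA dye; rising fluorescence marks dead cells. Compound exposure lasted up to 40 h at 37 C, with reads every 8 h from 0 h.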

[2] = qHTS RealTime-Glo MT Cell Viability Assay in HepG2 cells - 32 hour (AID 1224877); note: nearly all actives have a fitted effect of over 55% in size
How it was run: (§2)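 Tox21 10K library screened in qHTS format on HepG2 cells carrying RealTime-Glo reagents. Compounds were added after a 5 h preincubation, and the luminescent signal from continuous culture was measured repeatedly during 40 h treatment.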

[3] = A CellTox Green Cytotoxicity Assay to monitor cytotoxicity in HepG2 cells - 24 hour (AID 1224878); note: nearly all actives have a fitted effect of over 45% in size
How it was run: as §1

[4] = A CellTox Green Cytotoxicity Assay to monitor cytotoxicity in HepG2 cells - 40 hour (AID 1224879); note: nearly all actives have a fitted effect of over 40% in size
How it was run: as §1

[5] = qHTS RealTime-Glo MT Cell Viability Assay in HEK293 cells - 0 hour (AID 1224880); note: top concentration of the series differs between compounds; nearly all actives have a fitted effect of over 45% in size
How it was run: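 qHTS format; HEK293 cells with NanoLuc/prosubstrate reagent, 37 C/5% CO2 for 5 h pre-dosing; compounds 23 nL in DMSO; luminescence at each time point reflects viable cells.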

[6] = A CellTox Green Cytotoxicity Assay to monitor cytotoxicity in HEK293 cells - 32 hour (AID 1224881); note: nearly all actives have a fitted effect of over 40% in size
How it was run: (§3)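 Each value comes from one timepoint of a single continuous run in which HEK293 cells with CellTox Green were exposed to compound for up to 40 h at 37 C, dye fluorescence rising with cell death.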

[7] = A CellTox Green Cytotoxicity Assay to monitor cytotoxicity in HepG2 cells - 0 hour (AID 1224882); note: nearly all actives have a fitted effect of over 35% in size
How it was run: as §1

[8] = A CellTox Green Cytotoxicity Assay to monitor cytotoxicity in HepG2 cells - 32 hour (AID 1224883); note: nearly all actives have a fitted effect of over 50% in size
How it was run: as §1

[9] = A CellTox Green Cytotoxicity Assay to monitor cytotoxicity in HEK293 cells - 8 hour (AID 1224884); note: nearly all actives have a fitted effect of over 35% in size
How it was run: as §3

[10] = qHTS RealTime-Glo MT Cell Viability Assay in HepG2 cells - 16 hour (AID 1224885); note: nearly all actives have a fitted effect of over 50% in size
How it was run: as §2
% is set by controls: 0 for no effect and ±100 for the full control effect.

O=C(Nc1cccc(C2=NCCN2)c1)Nc1cccc(C2=NCCN2)c1
inactive: cytotoxicity increase [1] -11.3% [at 15.8 µM] | activity change, negative = cytotoxic [2] 2.71% [at 15.8 µM] | cytotoxicity [3] -8.34% [at 15.8 µM] | cytotoxicity increase [4] -7.03% [at 15.8 µM] | activity change, negative = cytotoxicity [5] -5.15% [at 15.8 µM] | cytotoxicity increase [6] -2.02% [at 15.8 µM] | cytotoxicity [7] -0.131% [at 15.8 µM] | cytotoxicity increase [8] -8.68% [at 15.8 µM] | cytotoxicity increase [9] -6.06% [at 15.8 µM] | activity change, negative = cytotoxic [10] 0.713% [at 15.8 µM]

COc1cc2c(Nc3ccc(Br)cc3F)ncnc2cc1OCC1CCN(C)CC1
inactive: Potency [1] | outcome [2] | Potency [3] | Potency [4] | outcome [5] | Potency [6] | Potency [7] | Potency [8] | outcome [10]

CC(Cl)COP(=O)(OCC(C)Cl)OCC(C)Cl (stereo not given)
inactive: Potency [1] | outcome [2] | Potency [3] | Potency [4] | outcome [5] | Potency [6] | Potency [7] | Potency [8] | outcome [10]

CN(C1CCCCC1)S(=O)(=O)c1ccccc1N
inactive: Potency [1] | outcome [2] | Potency [3] | Potency [4] | outcome [5] | Potency [6] | Potency [7] | Potency [8] | outcome [10]

Cc1cccc(NC(=S)N(C)C)c1
inactive: Potency [1] | outcome [2] | Potency [3] | Potency [4] | outcome [5] | Potency [6] | Potency [7] | Potency [8] | Potency [9] | outcome [10]

O=C(O)/C=C/c1ccccc1
inactive: Potency [1] | outcome [2] | Potency [3] | Potency [4] | outcome [5] | Potency [6] | Potency [7] | Potency [9]

NC(=O)NC(=O)Cc1ccccc1
inactive: Potency [1] | outcome [2] | Potency [3] | Potency [4] | outcome [5] | Potency [6] | Potency [7] | Potency [9]

CC(=O)c1ccc(OCC(=O)N2CCCCC2)cc1
inactive: Potency [1] | outcome [2] | Potency [3] | Potency [4] | Potency [6] | Potency [7] | Potency [8] | Potency [9] | outcome [10]

COc1ccc(OC)c(NC(=O)CC(C)=O)c1
inactive: Potency [1] | outcome [2] | Potency [3] | Potency [4] | outcome [5] | Potency [6] | Potency [7] | Potency [9] | outcome [10]

Cc1nc(C)nc(N2C[C@@H](C)N(c3ccnc([C@@H](C)O)n3)[C@@H](C)C2)n1
inactive: Potency [1] | outcome [2] | Potency [3] | Potency [4] | Potency [6] | Potency [7] | Potency [8] | Potency [9] | outcome [10]

O=C(COCCOCCOCC(=O)Nc1c(I)cc(I)c(C(=O)O)c1I)Nc1c(I)cc(I)c(C(=O)O)c1I
inactive: Potency [1] | outcome [2] | Potency [3] | Potency [4] | outcome [5] | Potency [7] | Potency [9] | outcome [10]

O=CO
inactive: cytotoxicity increase [1] -13.8% [at 6.97 µM] | activity change, negative = cytotoxic [2] 7.5% [at 6.97 µM] | cytotoxicity [3] -17.2% [at 6.97 µM] | cytotoxicity increase [4] -21.3% [at 6.97 µM] | activity change, negative = cytotoxicity [5] 3.48% [at 6.97 µM] | cytotoxicity [7] -9.11% [at 6.97 µM] | cytotoxicity increase [8] -19.2% [at 6.97 µM] | activity change, negative = cytotoxic [10] -5.47% [at 6.97 µM]

COCC(=O)Nc1c(I)c(C(=O)NCC(O)CO)c(I)c(C(=O)N(C)CC(O)CO)c1I (stereo not given)
inactive: Potency [1] | outcome [2] | Potency [3] | Potency [4] | Potency [6] | Potency [7] | Potency [8] | Potency [9]

CCCCOC(=O)C(=O)OCCCC
inactive: Potency [1] | outcome [2] | Potency [3] | Potency [4] | outcome [5] | Potency [6] | Potency [7] | Potency [9] | outcome [10]

CC(=O)Nc1ccc(C)cc1
inactive: Potency [1] | outcome [2] | Potency [3] | Potency [4] | outcome [5] | Potency [6] | Potency [7] | Potency [9]

O=[Si]=O
inactive: Potency [1] | outcome [2] | Potency [3] | Potency [4] | outcome [5] | Potency [6] | Potency [7] | Potency [9] | outcome [10]

CC(=O)OC[C@H]1O[C@@H](OC(C)=O)[C@H](OC(C)=O)[C@@H]1OC(C)=O
inactive: Potency [1] | outcome [2] | Potency [3] | Potency [4] | outcome [5] | Potency [6] | Potency [7] | Potency [9] | outcome [10]

COC(/C=C(\C)CCC=C(C)C)OC
inactive: Potency [1] | outcome [2] | Potency [3] | Potency [4] | Potency [6] | Potency [7] | Potency [8] | Potency [9]

CCCCCC(=O)OCC
inactive: Potency [1] | outcome [2] | Potency [3] | Potency [4] | outcome [5] | Potency [6] | Potency [7] | Potency [9] | outcome [10]

C1=C\CC/C=C\CC/1
inactive: Potency [1] | outcome [2] | Potency [3] | Potency [4] | outcome [5] | Potency [6] | Potency [7] | outcome [10]

N#CCCOCCOCCC#N
inactive: Potency [1] | outcome [2] | Potency [3] | Potency [4] | outcome [5] | Potency [6] | Potency [7] | Potency [9]

C=CCOCC(CO)(COCC=C)COCC=C
inactive: Potency [1] | outcome [2] | Potency [3] | Potency [4] | Potency [6] | Potency [7] | Potency [8] | Potency [9]

CCN1CN(CC)CN(CC)C1
inactive: Potency [1] | outcome [2] | Potency [3] | Potency [4] | outcome [5] | Potency [6] | Potency [7] | Potency [9] | outcome [10]

O=c1[nH]c(=O)c2[nH]c(=O)[nH]c2[nH]1
inactive: cytotoxicity increase [1] -0.724% [at 6.97 µM] | activity change, negative = cytotoxic [2] 0.932% [at 6.97 µM] | cytotoxicity [3] -0.222% [at 6.97 µM] | cytotoxicity increase [4] 1.9% [at 6.97 µM] | activity change, negative = cytotoxicity [5] 1.84% [at 6.97 µM] | cytotoxicity increase [6] -13.1% [at 6.97 µM] | cytotoxicity [7] -5.08% [at 6.97 µM] | cytotoxicity increase [9] -15.5% [at 6.97 µM] | activity change, negative = cytotoxic [10] 0.919% [at 6.97 µM]

NCCc1ccn[nH]1
inactive: Potency [1] | outcome [2] | Potency [3] | Potency [4] | outcome [5] | Potency [6] | Potency [7] | Potency [9] | outcome [10]

C[C@H](CCC(=O)NCC(=O)O)[C@H]1CC[C@H]2[C@@H]3[C@H](O)C[C@@H]4C[C@H](O)CC[C@]4(C)[C@H]3C[C@H](O)[C@]12C
inactive: Potency [1] | outcome [2] | Potency [3] | Potency [4] | Potency [6] | Potency [7] | Potency [8] | Potency [9]
